Data taken from PubChem BioAssay (NCATS).
Inconclusive results are not listed. Some compounds were tested as several samples or in several runs, with calls that do not always agree. Activity calls are given as the source filed them. Calls come from the whole dose curve; as a rule, active = well fitted inhibition curve with a large enough effect; inconclusive = small, poorly fitted or top-dose-only effect; inactive = no such curve, though single readings can be large or run the other way.

What follows are molecules tested against Retinaldehyde dehydrogenase 3 (Homo sapiens) (UniProt P47895) (assay: qHTS for Inhibitors of the Aldehyde Dehydrogenase Family (ALDH1A3) Validation screen (AID 2061312; note: nearly all actives have a fitted effect of over 45% in size)). Conditions: ALDH1A3 enzyme inhibition qHTS validation, fluorescence; series mostly up to 84.7 µM; activity change, negative = inhibition: at the top concentration.
% is set by controls: 0 for no effect and ±100 for the full control effect; potency is the fitted concentration of half-maximal effect.

Structure (SMILES)	Potency	activity change, negative = inhibition
Cc1ccc(S(=O)(=O)c2ccc([N+](=O)[O-])o2)cc1	1.41 µM (active)	–
N#Cc1ccc(C(=O)N2CCC3(CC2)N=C(N)c2c(F)ccc(F)c2N3)cn1	–	64.4% (inactive)
Cc1onc(-c2c(Cl)cccc2Cl)c1C(=O)N[C@@H]1C(=O)N2[C@@H]1SC(C)(C)[C@@H]2C(=O)O	–	89.3% (inactive)
CCN(CC)CCOCCOC(=O)C(CC)(CC)c1ccccc1	–	-10% (inactive)
O=c1[nH]c2cccc(N3CCN(Cc4ccc(-c5ccccc5)cc4)CC3)c2o1	–	23.8% (inactive)
NC(N)=NCCC[C@H](NC(=O)c1sccc1NS(=O)(=O)c1cccc2nsnc12)C(=O)O	–	-28.9% (inactive)
Cc1cn(C[C@H](N)C(=O)O)c(=O)n(Cc2ccsc2C(=O)O)c1=O	12.6 µM (active)	–
NC(=O)[C@H]1CCS[C@@H]2C[C@]3(CCCN3C(=O)Cc3ccc(NC(=O)COc4ccc(Cl)cc4Cl)cc3)C(=O)N12	–	-12% (inactive)
NCc1ccc(OCCCc2sc(-c3ccc4c(c3)/C(=N/Nc3nc5ccccc5s3)CCC4)nc2C(=O)O)cc1	7.08 µM (active)	–
O=C(CCN1CCN(C(=O)OCc2cc(Cl)cc(Cl)c2)CC1)c1ccc2[nH]c(=O)oc2c1	–	-56.3% (inactive)
CCC(=O)c1cc(-c2ccc(Cl)cc2)n(-c2ccc(S(N)(=O)=O)cc2)c1C	–	7.18% (inactive)
OC[C@H]1O[C@@H](n2cnc3c2NC=NC[C@H]3O)C[C@@H]1O	–	-10.4% (inactive)
O=C(Nc1cc(C(F)(F)F)cc(C(F)(F)F)c1)c1cnc(Cl)nc1C(F)(F)F	–	-56.2% (inactive)

These molecules were tested against Retinal dehydrogenase 2 (Homo sapiens) (UniProt O94788) (assay: qHTS for Inhibitors of the Aldehyde Dehydrogenase Family (ALDH1A2) Confirmation screens (AID 2061314; note: nearly all actives have a fitted effect of over 65% in size)). Conditions: ALDH1A2 enzyme inhibition qHTS confirmation; series mostly up to 45.9 µM; activity, negative = inhibition: at the top concentration.

Structure (SMILES)	Potency	activity, negative = inhibition	outcome
Cc1ccc(S(=O)(=O)c2ccc([N+](=O)[O-])o2)cc1	3.98 µM (active)	–	–
Clc1cccc(COc2cncc(N3CCNCC3)n2)c1	–	-18.3% (inactive)	–
CCNC(=O)OC1CCN(c2nncc3cc(OC)c(OC)cc23)CC1	–	-7.05% (inactive)	–
N[C@H]1Cc2ccccc2N(O)C1=O	–	-13.2% (inactive)	–
COc1cc(CC2COC(c3ccc(OC4OC(CO)C(O)C(O)C4O)c(OC)c3)C2CO)ccc1O (stereo not given)	–	-28.6% [at 25.6 µM] (inactive)	–
N#Cc1ccc(C(=O)N2CCC3(CC2)N=C(N)c2c(F)ccc(F)c2N3)cn1	–	3.93% (inactive)	–
Oc1ccc(CC2NCCc3cc(O)c(O)cc32)cc1 (stereo not given)	–	-18.7% (inactive)	–
Cc1cc(Cl)ccc1COc1ccnn1-c1cc(C(=O)O)ccn1	–	-4.09% (inactive)	–
CCN(CC)CCOCCOC(=O)C(CC)(CC)c1ccccc1	–	–	inactive
O=c1[nH]c2cccc(N3CCN(Cc4ccc(-c5ccccc5)cc4)CC3)c2o1	–	–	inactive
N#Cc1ccc(-c2cnc3[nH]cc(NC(=O)c4cccnc4)c3c2)cc1	2.83 µM (active)	–	–
O=C1C[C@@H](c2ccc(O)cc2)Oc2cc(O)ccc21	–	-6.45% (inactive)	–
CC/C=C\[C@H](O)[C@H](O)C1=C(C)C(=O)[C@]2(O1)C(=O)N[C@@](O)(C(=O)c1ccccc1)[C@@H]2O	–	-8.01% [at 25.6 µM] (inactive)	–
NC(N)=NCCC[C@H](NC(=O)c1sccc1NS(=O)(=O)c1cccc2nsnc12)C(=O)O	–	-8.8% (inactive)	–
C[S+](CC[C@H](N)C(=O)[O-])C[C@H]1O[C@@H](n2cnc3c(N)ncnc32)[C@H](O)[C@@H]1O (stereo not given in full)	–	-9.92% (inactive)	–
COc1cccc(OC)c1C(=O)N[C@@H]1C(=O)N2[C@@H]1SC(C)(C)[C@@H]2C(=O)O	–	2.84% (inactive)	–
COC(=O)[C@]1(Cc2ccc(O)c(CC=C(C)C)c2)OC(=O)C(O)=C1c1ccc(O)cc1	–	-20.5% [at 25.6 µM] (inactive)	–
N[C@@]1(C(=O)O)CC[C@H]2[C@H](C(=O)O)[C@H]21	–	-30.5% (inactive)	–
NC(=O)[C@H]1CCS[C@@H]2C[C@]3(CCCN3C(=O)Cc3ccc(NC(=O)COc4ccc(Cl)cc4Cl)cc3)C(=O)N12	–	1.05% (inactive)	–

Structure (SMILES)	Potency	activity, negative = inhibition	outcome
C=C1C(=O)O[C@H]2C[C@@H](C)[C@@H]3CCC(=O)[C@@]3(C)C[C@H]12	–	-27.5% (inactive)	–
NCc1ccc(OCCCc2sc(-c3ccc4c(c3)/C(=N/Nc3nc5ccccc5s3)CCC4)nc2C(=O)O)cc1	–	-16.3% (inactive)	–
O=C(O)c1cccc(-c2noc(-c3ccccc3F)n2)c1	–	-17.1% (inactive)	–
CC(O)(C#Cc1ccc2c(c1)N(c1nc(N)ncc1Cl)CC2)c1nccs1 (stereo not given)	–	–	inactive
CCOC(=O)[C@H](CCc1ccccc1)N[C@@H](C)C(=O)N1C(=O)N(C)C[C@H]1C(=O)O	–	3.18% (inactive)	–
O=C(CCN1CCN(C(=O)OCc2cc(Cl)cc(Cl)c2)CC1)c1ccc2[nH]c(=O)oc2c1	252 nM (active) and inactive	–	–
C=C1CC[C@@H]2[C@](C)(CO)[C@H](O)CC[C@@]2(C)[C@@H]1CC(=O)C1=CCOC1=O	–	-4.2% [at 25.6 µM] (inactive)	–
OC[C@H]1O[C@@H](n2cnc3c2NC=NC[C@H]3O)C[C@@H]1O	–	–	inactive
CCC(C)C(N)C(=O)NCCN1CCOCC1 (stereo not given)	–	-1.03% (inactive)	–
CC(C)(CC(=O)N1CCCC1)NCC(=O)N1C[C@@H](F)C[C@H]1C#N	–	0.273% (inactive)	–
O=C(CCl)Nc1cccc(NC2=NS(=O)(=O)c3ccccc32)c1	1.01 µM (active)	–	–
O=C(Nc1cc(C(F)(F)F)cc(C(F)(F)F)c1)c1cnc(Cl)nc1C(F)(F)F	–	-1.75% (inactive)	–
Fc1ccc(-c2nc(C3CCNCC3)sc2-c2ccnc(NC3CC3)n2)cc1	–	-27.8% (inactive)	–
O=C(O)c1n[nH]c2c1C[C@H]1C[C@@H]21	–	3.92% (inactive)	–
N#Cc1ccc(O[C@@H]2c3ccccc3C[C@H]2N2CCC[C@@H](N)C2)c(Cl)c1	–	-15.4% (inactive)	–
O=c1cc(CN2CCOCC2)occ1OCCCCCSc1ccnc2cc(C(F)(F)F)ccc12	–	-9.45% (inactive)	–
CC1(C)C[C@H]2C=C(C=O)[C@]3(C(=O)O)C[C@]3(C)[C@H]2C1	–	-18% (inactive)	–
COc1ccc(CC2NCCc3c2[nH]c2ccc(C)cc32)cc1OC (stereo not given)	–	-24.8% (inactive)	–
